Source: the supplement of paper PMC9694430

Experiments:
Assay in all cases: thermal shift delta Tm vs DMSO control; higher = stronger stabilization (binding)
Conditions in all cases: 12.5 µM; protein concentration 2 µM
LOC_OS01G57100-cb003 = tested on: LOC_OS01G57100-cb003
Summary of the method: (§1)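 Heating from 25°C to 95°C at 0.05°C/s, fluorescence was recorded for 19.5 μl wells of 2 μM E. coli-expressed, purified rice kinase domain in 100 mM potassium phosphate pH 7.5, 150 mM NaCl, 10% glycerol and 5 × SYPRO Orange with compound in DMSO. Boltzmann fits gave melting temperatures for this differential scanning fluorimetry assay. The shift reported is the mean of three replicates against the DMSO-only protein.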

LOC_OS01G60330-cb001 = tested on: LOC_OS01G60330-cb001
Summary of the method: as §1

LOC_OS01G60700-cb002 = tested on: LOC_OS01G60700-cb002
Summary of the method: as §1

LOC_OS01G63280-cb003 = tested on: LOC_OS01G63280-cb003
Summary of the method: as §1

LOC_OS01G67340-cb003 = tested on: LOC_OS01G67340-cb003
Summary of the method: as §1

LOC_OS01G70970-cb002 = tested on: LOC_OS01G70970-cb002
Summary of the method: as §1

LOC_OS02G07810-cb001 = tested on: LOC_OS02G07810-cb001
Summary of the method: as §1

LOC_OS02G08530-cb003 = tested on: LOC_OS02G08530-cb003
Summary of the method: as §1

LOC_OS02G14120-cb001 = tested on: LOC_OS02G14120-cb001
Summary of the method: as §1

LOC_OS02G17970-cb001 = tested on: LOC_OS02G17970-cb001
Summary of the method: as §1

LOC_OS02G45750-cb003 = tested on: LOC_OS02G45750-cb003
Summary of the method: as §1

LOC_OS02G54510-cb004 = tested on: LOC_OS02G54510-cb004
Summary of the method: as §1

LOC_OS03G04050-cb001 = tested on: LOC_OS03G04050-cb001
Summary of the method: as §1

LOC_OS03G12390-cb001 = tested on: LOC_OS03G12390-cb001
Summary of the method: as §1

LOC_OS03G27990-cb004 = tested on: LOC_OS03G27990-cb004
Summary of the method: as §1

LOC_OS03G50450-cb001 = tested on: LOC_OS03G50450-cb001
Summary of the method: as §1

LOC_OS03G50810-cb003 = tested on: LOC_OS03G50810-cb003
Summary of the method: as §1

LOC_OS04G35114-cb001 = tested on: LOC_OS04G35114-cb001
Summary of the method: as §1

LOC_OS04G38480-cb003 = tested on: T1, LOC_OS04G38480-cb003
T1 sequence (whole entry): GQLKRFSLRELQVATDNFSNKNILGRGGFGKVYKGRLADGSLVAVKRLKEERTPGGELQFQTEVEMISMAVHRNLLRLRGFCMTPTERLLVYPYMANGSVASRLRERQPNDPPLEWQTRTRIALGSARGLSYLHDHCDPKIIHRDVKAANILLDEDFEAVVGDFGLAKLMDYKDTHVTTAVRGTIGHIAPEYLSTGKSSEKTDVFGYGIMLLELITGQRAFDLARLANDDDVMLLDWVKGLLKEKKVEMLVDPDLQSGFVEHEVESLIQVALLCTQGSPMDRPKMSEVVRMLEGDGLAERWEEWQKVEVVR
Summary of the method: as §1

LOC_OS04G41100-cb001 = tested on: T2, LOC_OS04G41100-cb001
T2 sequence (whole entry): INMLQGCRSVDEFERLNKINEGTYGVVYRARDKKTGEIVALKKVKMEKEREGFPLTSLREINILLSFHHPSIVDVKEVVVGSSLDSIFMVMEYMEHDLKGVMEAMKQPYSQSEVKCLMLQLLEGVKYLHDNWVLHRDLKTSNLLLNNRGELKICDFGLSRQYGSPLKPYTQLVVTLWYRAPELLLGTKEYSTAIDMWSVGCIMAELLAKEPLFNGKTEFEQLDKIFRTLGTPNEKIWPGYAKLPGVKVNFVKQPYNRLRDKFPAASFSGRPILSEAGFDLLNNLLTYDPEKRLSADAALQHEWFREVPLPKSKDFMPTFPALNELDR
Summary of the method: as §1
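Note: purified Escherichia coli-expressed rice kinase domain construct.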

Compound	thermal shift delta Tm (LOC_OS01G57100-cb003) [°C]	thermal shift delta Tm (LOC_OS01G60330-cb001) [°C]	thermal shift delta Tm (LOC_OS01G60700-cb002) [°C]	thermal shift delta Tm (LOC_OS01G63280-cb003) [°C]	thermal shift delta Tm (LOC_OS01G67340-cb003) [°C]	thermal shift delta Tm (LOC_OS01G70970-cb002) [°C]	thermal shift delta Tm (LOC_OS02G07810-cb001) [°C]	thermal shift delta Tm (LOC_OS02G08530-cb003) [°C]	thermal shift delta Tm (LOC_OS02G14120-cb001) [°C]	thermal shift delta Tm (LOC_OS02G17970-cb001) [°C]	thermal shift delta Tm (LOC_OS02G45750-cb003) [°C]	thermal shift delta Tm (LOC_OS02G54510-cb004) [°C]	thermal shift delta Tm (LOC_OS03G04050-cb001) [°C]	thermal shift delta Tm (LOC_OS03G12390-cb001) [°C]	thermal shift delta Tm (LOC_OS03G27990-cb004) [°C]	thermal shift delta Tm (LOC_OS03G50450-cb001) [°C]	thermal shift delta Tm (LOC_OS03G50810-cb003) [°C]	thermal shift delta Tm (LOC_OS04G35114-cb001) [°C]	thermal shift delta Tm (LOC_OS04G38480-cb003) [°C]	thermal shift delta Tm (LOC_OS04G41100-cb001) [°C]
Cc1nc(Nc2ncc(C(=O)Nc3c(C)cccc3Cl)s2)cc(N2CCN(CCO)CC2)n1 [Dasatinib]	0.7	0.68	1.43	0.25	0.73	0.48	0.58	0.93	4.94	0	10.7	14	0.29	0.81	1.34	0.06	3.61	5.79	1.57	0.77
Cn1cc(/C=C2\C(=O)Nc3cccnc32)c2ccccc21	1.08	12.1	1.27	0.58	2.54	4.16	1.32	4.2	3.15	1.08	11.3	0.63	0.83	3.11	1.64	4	3.46	6.79	3.05	0.74
Cc1ccc([N+](=O)[O-])cc1S(=O)(=O)N(C)/N=C/c1cnc2ccc(Br)cn12	3.41	-0.03	1.24	1.7	3.58	4.2	0.51	6.04	9.06	1.2	1.33	0.35	0.72	0.02	0.5	0.64	0.47	1.17	3.16	1.09
Cc1cc(C(=O)Nc2nc3cccc(Cl)c3n2[C@@H]2CCCCN(C(=O)/C=C/CN(C)C)C2)ccn1 [Nazartinib (EGF816, NVS-816)]	1.05	1.72	1.17	0.35	1.06	0.93	0.98	2.18	1.69	1.28	0.42	0.81	0.51	2.23	1.56	0.64	0.51	1.87	2.14	0.6
C[C@H](NC(=O)c1c(N)nn2cccnc12)c1cc2cccc(C#Cc3cnn(C)c3)c2c(=O)n1-c1ccccc1	1.25	0.23	-0.49	0	0.21	0.36	-0.71	0.78	0.56	0.54	1.18	0.33	0.47	-0.11	0.46	0.63	0.32	0.21	1.13	0.04
CN1CCC(Nc2nc(Nc3ccc(Oc4ccccc4)cc3)c3c(=O)[nH]cc(Br)c3n2)CC1	1.9	3.13	1.69	0.86	1.7	3.58	0.79	3.25	3.98	0.52	6.91	0.98	0.8	2.05	1.75	1.67	2.6	4.37	2.13	0.75
